Laboratory results reported in the supplement of paper PMC13380429.

What was measured:
[1] = system: Vero E6 infected with SARS-CoV-2; assay: morphology score (similarity to uninfected cells); higher = more like uninfected cells; settings: 24 h
[2] = system: Vero E6 infected with SARS-CoV-2; assay: SARS-CoV-2 infection rate relative to infected DMSO; higher = more infection, active = 60 or less; settings: 24 h

Structure (SMILES)	morphology score [1]	SARS-CoV-2 infection rate [2]
CC(=O)N(O)[C@@H]1c2cc(C#N)ccc2OC(C)(C)[C@H]1O (10 µM)	0.477	59% (active)
N#Cc1cc2c(OCC(O)CN3CCN(C(c4ccccc4)c4ccccc4)CC3)cccc2[nH]1 (stereo not drawn) (0.833333 µM)	0.124	75% (inactive)
Nc1nc(OCc2cc(Br)cs2)c2[nH]cnc2n1 [lomeguatrib] (10 µM)	0.19	104% (inactive)
O=[N+]([O-])c1cnc(Sc2nnc(O)n2-c2ccc3c(c2)OCCO3)s1 (0.833333 µM)	0.392	76.5% (inactive)
Nc1ccccc1S(N)(=O)=O [2-aminobenzenesulfonamide] (10 µM)	-0.162	108% (inactive)
CCOc1cc2ncc(C#N)c(Nc3ccc(OCc4ccccn4)c(Cl)c3)c2cc1NC(=O)/C=C/CN(C)C [neratinib] (10 µM)	-0.265	102% (inactive)
Cc1cc2c(C(N)=O)cccc2n1-c1nc2c(c(NCc3ccccc3)n1)COCC2 (10 µM)	-0.0618	116% (inactive)
[O-][S+](c1ccccc1)c1ccc2nnnn2n1 (stereo not drawn) (0.833333 µM)	0.19	85.5% (inactive)
C=CCc1ccc(O)c(-c2cc(CC=C)ccc2O)c1 [magnolol] (10 µM)	0.249	108% (inactive)
Cc1nc(-c2cccnc2)sc1C(=O)Nc1ccccc1-c1cn2c(CN3CCOCC3)csc2n1 (10 µM)	0.215	98% (inactive)
CCC1(C)CC(=O)NC1=O (stereo not drawn) [ethosuximide] (10 µM)	0.0477	104% (inactive)
CCCCCCCCCCCC1=C(O)C(=O)C=C(O)C1=O [embelin] (10 µM)	-0.0413	106% (inactive)
O=C(C(c1ccccc1)c1ccccc1)N1CCN(CC(O)COc2cccc3ncccc23)CC1 (stereo not drawn) [dofequidar] (10 µM)	0.14	89.5% (inactive)
O=C(Nc1ccc(C(=O)O)c(O)c1)c1ccccc1 [benzoylpas] (10 µM)	0.206	91.5% (inactive)
Cn1cncc1[C@@](N)(c1ccc(Cl)cc1)c1ccc2c(c1)c(-c1cccc(Cl)c1)cc(=O)n2C [tipifarnib] (0.833333 µM)	0.398	89% (inactive)
NCCC(=O)N[C@@H](Cc1c[nH]cn1)C(=O)O [carnosine] (0.833333 µM)	0.0964	99% (inactive)
C[C@H]1C[C@H]2[C@@H]3CCC4=CC(=O)C=C[C@]4(C)[C@@]3(F)[C@@H](O)C[C@]2(C)[C@@]1(O)C(=O)CO [betamethasone] (10 µM)	-0.0234	111% (inactive)
Cc1nc2c(OCc3ccccc3)cccn2c1CC#N (10 µM)	0.0125	110% (inactive)
O=C1CCC[C@@H]2[C@H]3C[C@@H](CN12)[C@@H]1CCCCN1C3 [lupanine] (10 µM)	-0.065	102% (inactive)
O=C(NCC1CCCCN1)c1cc(OCC(F)(F)F)ccc1OCC(F)(F)F (stereo not drawn) [flecainide] (10 µM)	0.193	87.5% (inactive)
NC(=O)[C@H]1CCS[C@@H]2C[C@]3(CCCN3C(=O)Cc3ccc(NC(=O)COc4ccc(Cl)cc4Cl)cc3)C(=O)N12 (10 µM)	-0.263	111% (inactive)
CCN(CC)CCOc1ccc(/C(=C(\Cl)c2ccccc2)c2ccccc2)cc1 [clomifene] (0.833333 µM)	0.172	96.5% (inactive)
O=C(O)c1ccc2cc(-c3ccc(O)c(C45CC6CC(CC(C6)C4)C5)c3)ccc2c1 (0.833333 µM)	0.226	87.5% (inactive)
O=[N+]([O-])c1ccc2c(c1)S(=O)(=O)C=C2 [stattic] (0.833333 µM)	0.148	100% (inactive)
Cc1noc(-c2ccc(-c3ccc(CC(=O)O)cc3)cc2)c1NC(=O)O[C@H](C)c1ccccc1 (0.833333 µM)	0.148	112% (inactive)
O=C(c1ccc(Cl)cc1)N(Cc1ccccc1)C1CCCCC1 (10 µM)	-0.00245	103% (inactive)
Cc1ccc(NC(=O)c2cccc(C(C)(C)C#N)c2)cc1Nc1ccc2ncn(C)c(=O)c2c1 (0.833333 µM)	-0.0585	93.5% (inactive)
O=C(NN1C(=O)[C@@H]2[C@@H]3C=C[C@@H]([C@H]4C[C@@H]34)[C@@H]2C1=O)c1ccc(C(F)(F)F)cc1 [tecovirimat] (10 µM)	-0.108	102% (inactive)
C[N+]1(C)CCC(OC(=O)C(c2ccccc2)c2ccccc2)CC1 (10 µM)	0.103	114% (inactive)
